Results on 21 molecules are retold here after PubChem BioAssay (NCI).

A short description of experiment [1]: NCI Yeast Anticancer Drug Screen. Data for the rad50 strain (AID 155).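 Note: 0% = growth of vehicle-only cultures of the same strain.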 The note with it: S. cerevisiae rad50 strain growth inhibition; at 50.0 µM; hits give high values. The method in brief: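 Inhibition values express reduced yeast growth in compound-treated cultures relative to vehicle-treated controls.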
A short description of experiment [2]: NCI Yeast Anticancer Drug Screen. Data for the mec2-1 strain (AID 157). The settings on record: S. cerevisiae mec2-1 strain, at 50.0 µM, hits give high values. An outline of the steps:
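Compounds were applied to mec2-1 yeast cells. Their growth was then compared with that of vehicle-treated cultures to give growth inhibition.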

A short description of experiment [3]: NCI Yeast Anticancer Drug Screen. Data for the sgs1 mgt1 strain (AID 161).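 Note: 0% = growth of cultures given vehicle only.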 The note with it: S. cerevisiae sgs1 mgt1 strain, at 50.0 µM, hits give high values. The method in brief:
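Growth of a repair-deficient yeast mutant was monitored after compound treatment and expressed as inhibition relative to vehicle-treated cultures.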

Experiment [4] can be described thus: NCI Yeast Anticancer Drug Screen. Data for the cln2 rad14 strain (AID 165).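 Note: 0% = growth equal to vehicle treated cultures.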 The settings on record: S. cerevisiae cln2 rad14 strain, at 50.0 µM, hits give high values. The method in brief:
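Strain: cln2 rad14 yeast, altered in cell cycle control and DNA damage repair. Read-out: growth inhibition vs vehicle.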

Experiment [5] can be described thus: NCI Yeast Anticancer Drug Screen. Data for the bub3 strain (AID 167). The settings on record: S. cerevisiae bub3 mutant strain, at 50.0 µM, hits give high values. An outline of the steps:
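Steps: expose the mutant yeast strain to compound; grow alongside vehicle-treated cultures; measure growth; express inhibition against the vehicle cultures.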

A short description of experiment [6]: NCI Yeast Anticancer Drug Screen. Data for the mlh1 rad18 strain (AID 175). The settings on record: S. cerevisiae mlh1 rad18 strain growth inhibition; at 50.0 µM; hits give high values. The method in brief:
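A repair-deficient yeast strain is exposed to test compound, and growth is scored relative to vehicle-treated controls.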

This is part of a sample that, as a whole, favours compounds with a hit. Of some 79,000 tested, about 15% had one in any assay. Unmarked numbers belong to inactive results. Calls of active or inactive are those of the source. Cut-off read from the data, not from the text of the source: active = growth inhibition above about 70%; inactive = the rest.

Consider `CC(C)(CN1CCCCC1)C(=O)/C=C/c1ccc(Br)cc1`, for which the growth inhibition in experiment [1] was 66.9%; in experiment [2], 22.8%; in experiment [3] it was 59.6%; in experiment [4], 41.4%; in experiment [5], 47.8%; in experiment [6], 55.6%.
As to `CNC1(C(N)=O)CCN(Cc2ccccc2)CC1`, the growth inhibition in experiment [1] was -14.7%; in experiment [2], -10.3%; in experiment [3], -25.8%; in experiment [4], 0.75%; in experiment [5], -3.6%; in experiment [6], -8.35%.
Turning to `C/C(=N\Nc1ccc([N+](=O)[O-])cc1)C(=O)N(C)Nc1ccccc1`, the growth inhibition is -6% in experiment [1]; -54.2% in experiment [2]; -38% in experiment [3]; -5.7% in experiment [4]; -59.7% in experiment [5]; -5.4% in experiment [6].
Take `C[N+](C)(C)Cc1ccc2ccccc2c1CC(O)(c1ccccc1)c1ccccc1`: the growth inhibition in experiment [1] is 16.6%; in experiment [2] it was -0.6%; in experiment [3], 19.1%; in experiment [4], 4.85%; in experiment [5], 1.95%; in experiment [6] it was 9.8%.
For `NCC(NC(=O)OCc1ccccc1)C(=O)O` (stereo unspecified), the growth inhibition in experiment [1] is 3.2%; in experiment [2], 12.4%; in experiment [3], 3.3%; in experiment [4], 19.1%; in experiment [5], 5.7%; in experiment [6], 32.1%.
As to `COc1cc(C2c3c(oc4ccccc4c3=O)Oc3oc4ccccc4c(=O)c32)cc(OC)c1O`, the growth inhibition was -17.4% in experiment [1]; 4.65% in experiment [2]; 5.25% in experiment [3]; 31.9% in experiment [4]; -0.3% in experiment [5]; -13.1% in experiment [6].
Take `COC(=O)C1C2CC3C1C3C2C(=O)OC` (stereo unspecified): the growth inhibition was -14.2% in experiment [1]; -8.2% in experiment [2]; -4.45% in experiment [3]; 19.6% in experiment [4]; -14.6% in experiment [5]; -18.6% in experiment [6].
With `Cc1cc(C(C)C)c(C)cc1C(C)C`, the growth inhibition in experiment [1] was -18.9%; in experiment [2], -4.25%; in experiment [3], -14.4%; in experiment [4], -7%; in experiment [5], -6.2%; in experiment [6] it was -4.15%.
With `COc1ccc2[nH]c(=O)c(C(C)=O)c(O)c2c1`, the growth inhibition in experiment [1] is 3%; in experiment [2], 6.95%; in experiment [3], 6.15%; in experiment [4] it was 1.6%; in experiment [5], 7.15%; in experiment [6], 7.85%.
Consider `Cc1cc2c(=O)[nH]cnc2[nH]1`, for which the growth inhibition in experiment [1] is -5.6%; in experiment [2], -1.35%; in experiment [3], -16.7%; in experiment [4] it was 4.45%; in experiment [5], 13.8%; in experiment [6], -1.15%.
On to `CS/C(=C\c1ccc2cc(C)ccc2[n+]1C)N1CCOCC1`, for which the growth inhibition was 7.25% in experiment [1]; -3.85% in experiment [2]; -16% in experiment [3]; -2.05% in experiment [4]; -45.6% in experiment [5]; -56.5% in experiment [6].
For the molecule `CC(=O)c1ccccc1C(=O)O`, the growth inhibition was 6.05% in experiment [1]; 7.45% in experiment [2]; -6.65% in experiment [3]; 7.6% in experiment [4]; 6.25% in experiment [5]; -9.55% in experiment [6].
For `CC1=Nc2ccccc2C1(C)C`, the growth inhibition in experiment [1] is 8.25%; in experiment [2], 8.8%; in experiment [3], 15%; in experiment [4] it was 21.2%; in experiment [5], 4.55%; in experiment [6], 9.3%.
As to `CC(=O)CC(C)(C)NC(=S)Nc1ccc(O)cc1`, the growth inhibition was 99.7% (active) in experiment [1]; 99.5% (active) in experiment [2]; 99.8% (active) in experiment [3]; 98.8% (active) in experiment [4]; 99.8% (active) in experiment [5]; 99.8% (active) in experiment [6].
Consider `CC(C)OP(=O)(O)CCl`, for which the growth inhibition in experiment [1] is -16.9%; in experiment [2], -12.6%; in experiment [3], -24.4%; in experiment [4], -11.4%; in experiment [5], -13.6%; in experiment [6] it was -26.3%.
On to `COC(=O)c1cc2c(cc1CC1Cc3cc4c(cc3C1=O)CCC4)CCC2` (stereo unspecified), for which the growth inhibition in experiment [1] is -16.1%; in experiment [2] it was -42.3%; in experiment [3] it was -10.4%; in experiment [4] it was 9.3%; in experiment [5], 19.6%; in experiment [6] it was 1.65%.
Turning to `CCN(CC)CC(C)(C)C=O`, the growth inhibition in experiment [1] is 26.9%; in experiment [2], -19.8%; in experiment [3], 20.8%; in experiment [4], 4.3%; in experiment [5], -7.55%; in experiment [6], 15.1%.
In the case of `CC(=O)NC1C(OC(C)=O)OC(COC(c2ccccc2)(c2ccccc2)c2ccccc2)C(O)C1OC(C)=O` (stereo unspecified), the growth inhibition in experiment [1] is 63.9%; in experiment [2], 47.5%; in experiment [3], 5%; in experiment [4], 41.2%; in experiment [5] it was 47.2%; in experiment [6], 44%.
In the case of `CCCC(CCO)(CCO)c1ccccc1`, the growth inhibition in experiment [1] is 16.6%; in experiment [2] it was -30.4%; in experiment [3], -9.65%; in experiment [4], 10.9%; in experiment [5], 8.1%; in experiment [6], -5.7%.
With `O=c1cc(-c2ccccc2)oc2c1ccc1c(O)cccc12`, the growth inhibition in experiment [1] is 11.1%; in experiment [2], -2.5%; in experiment [3] it was -6.9%; in experiment [4], 21.5%; in experiment [5], 31.9%; in experiment [6], 8.95%.
For `CCOC(=O)C[P+](c1ccc(OC)cc1)(c1ccc(OC)cc1)c1ccc(OC)cc1`, the growth inhibition in experiment [1] was 90.8% (active); in experiment [2], 95.8% (active); in experiment [3], 92.5% (active); in experiment [4], 92.9% (active); in experiment [5] it was 92.3% (active); in experiment [6] it was 91.5% (active).
